The source of these data is PubChem BioAssay (Tox21).

Values without a mark were called inactive. Results filed as inconclusive are left out. Active and inactive are the calls of the source. Unless noted, calls follow the shape of the dose curve; as a rule, active = well fitted curve in the direction sought with a large enough effect in the repeat runs; inconclusive = weak or mixed curves; inactive = no such curve, though single readings can be large; an effect the other way counts as inactive or inconclusive.

Assay [1] has as its target Thyrotropin-releasing hormone receptor (Homo sapiens) (UniProt P34981). In words: qHTS assay to identify small molecule agonists of the thyrotropin-releasing hormone receptor (TRHR) signaling pathway (AID 1346891; calls by dose curve;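 also: HEK293 cells expressing TRHR with calcium dye readout; series mostly up to about 58 µM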). The gist of the method: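 Overnight-plated (18 h, 37 °C, 5% CO2) TRHR-Hek293 cells; 2 h calcium dye at 37 °C; compound in DMSO; 3-min kinetic fluorescence read.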

Assay [2] is described as follows: Human pregnane X receptor (PXR) small molecule agonists, qHTS cell viability counter screen (AID 1346977). Also: nearly all actives have a fitted effect of over 50% in size. Summed up: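 After a 5hr pre-incubation, PXR-Luc HepG2 cells received compounds plus positive control in DMSO and were kept 24hr at 37C. Cell viability was quantified by fluorescence from CellTiter-Fluor added for the final hour.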
A short description of assay [3]: Caspase-3/7 induction in HepG2 cells by small molecules, qHTS assay (AID 1346978). Also: nearly all actives have a fitted effect of over 15% in size. Summed up:
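Wild-type HepG2 cells, 2,000/well, settled 5 hr at 37 C and 5% CO2, then compound-treated for 17 hr; caspase-3/7 activity read by luminescent Caspase-Glo 3/7 after 30 min at room temperature.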

Assay [4] in a line: Caspase-3/7 induction in CHO-K1 cells by small molecules, qHTS cell viability counter screen (AID 1346979). Also: nearly all actives have a fitted effect of over 35% in size. The gist of the method: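 Multiplexed with Caspase-Glo 3/7 in CHO-K1 cells, this counter screen added CellTiter-Fluor after 16hr of compound exposure and recorded fluorescence 1hr later.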
Assay [5] is described as follows: Caspase-3/7 induction in CHO-K1 cells by small molecules, qHTS assay (AID 1346980). Also: nearly all actives have a fitted effect of over 15% in size. The gist of the method:
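Wild-type CHO-K1 cells exposed to compounds for 17hr at 37 C, 5% CO2. Caspase-3/7 activity then measured by Caspase-Glo 3/7 luminescence after 30min at room temperature.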

A short description of assay [6]: Caspase-3/7 induction in HepG2 cells by small molecules, qHTS cell viability counter screen (AID 1346981). Also: series mostly up to about 92 µM; nearly all actives have a fitted effect of over 30% in size. Summed up: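 Treatment of HepG2 cells with DMSO-delivered compounds ran 16 hr at 37 C following a 5-hr pre-incubation of 2,000 cells/well. CellTiter-Fluor fluorescence, read after 1 hr, served as the viability measure in a qHTS format.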
The target in assay [7] is Nuclear receptor subfamily 1 group I member 2 (Homo sapiens) (UniProt O75469). Briefly: Human pregnane X receptor (PXR) small molecule agonists, qHTS assay (AID 1346982). Also: nearly all actives have a fitted effect of over 35% in size. Also: potency is read from the fitted curve at half-maximal effect. The gist of the method:
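Stable HepG2 line reporting PXR-mediated CYP3A4 expression via luciferase. Treatment: 24 hr with compounds in DMSO at 37 C. Detection: ONE-Glo luminescence.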

Assay [8] deals with Acetylcholinesterase (Homo sapiens) (UniProt P22303). Briefly: Acetylcholinesterase (AChE) small molecule antagonists: colormetric cell-based qHTS assay (AID 1347395; calls by dose curve; also: nearly all actives have a fitted effect of over 30% in size; also: potency is read from the fitted curve at half-maximal effect). The gist of the method: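 In this cell-based qHTS, attached SH-SY5Y cells were treated with test chemicals for 30 min, after which acetylthiocholine hydrolysis was followed by DTNB colour development over 90 min at 37 C.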
Chain of Acetylcholinesterase (Homo sapiens) (P22303 whole entry, looked up): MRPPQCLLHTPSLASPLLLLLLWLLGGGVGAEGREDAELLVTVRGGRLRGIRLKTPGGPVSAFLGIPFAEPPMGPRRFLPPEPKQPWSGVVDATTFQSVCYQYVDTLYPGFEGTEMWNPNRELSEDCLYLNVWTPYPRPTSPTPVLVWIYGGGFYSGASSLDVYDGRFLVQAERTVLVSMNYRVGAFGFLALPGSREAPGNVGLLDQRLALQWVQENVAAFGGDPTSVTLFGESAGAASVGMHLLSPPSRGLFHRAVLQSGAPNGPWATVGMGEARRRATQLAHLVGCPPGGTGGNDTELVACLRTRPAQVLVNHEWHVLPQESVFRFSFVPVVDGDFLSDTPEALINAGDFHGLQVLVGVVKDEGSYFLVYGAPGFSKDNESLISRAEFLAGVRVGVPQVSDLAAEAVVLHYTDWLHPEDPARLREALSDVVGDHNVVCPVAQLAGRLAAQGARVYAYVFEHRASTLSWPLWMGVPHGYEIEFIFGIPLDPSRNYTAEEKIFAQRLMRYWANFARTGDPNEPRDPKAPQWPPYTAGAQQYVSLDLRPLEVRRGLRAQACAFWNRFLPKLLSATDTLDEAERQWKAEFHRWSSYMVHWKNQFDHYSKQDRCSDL

For assay [9] the target is unchanged. Briefly: Acetylcholinesterase (AChE) small molecule antagonists: enzyme-based qHTS assay (AID 1347397; calls by dose curve; also: nearly all actives have a fitted effect of over 55% in size). To be noted: Potency: AChE enzyme activity inhibition. The gist of the method:
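Colorimetric DTNB read-out of thiocholine released from acetylthiocholine by recombinant human AChE (50 mU/mL as dispensed). Compounds were preincubated 30 min at RT before substrate/DTNB addition, with a 10 min RT reaction.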

The target is the same in assay [10]. Briefly: Acetylcholinesterase (AChE) small molecule antagonists: fluorescence cell-based qHTS assay (AID 1347398; calls by dose curve; also: nearly all actives have a fitted effect of over 50% in size). To be noted: Potency: AChE activity. Summed up:
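SH-SY5Y, 2,000 cells/well, attached overnight; cmpd 30 min 37 C; acetylthiocholine/Thiolite Green cocktail 40 min RT; fluorescence Ex/Em 490/520 nm.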

In assay [11] the target is Cytochrome P450 2D6 (Homo sapiens) (UniProt P10635). Briefly: Cytochrome P450 Family 2 Subfamily D Member 6 (CYP2D6) small molecule antagonists: luciferase reporter qHTS assay (AID 1671196). Also: nearly all actives have a fitted effect of over 50% in size. Also: potency is read from the fitted curve at half-maximal effect. Summed up:
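Chemicals tested for interference with CYP2D6 activity; proluciferin substrate, NADPH regeneration, 1 h at room temperature, luminescent detection.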

Assay [12] deals with Cytochrome P450 2C19 (Homo sapiens) (UniProt P33261). In words: Cytochrome P450 Family 2 Subfamily C Member 19 (CYP2C19) small molecule antagonists: luciferase reporter qHTS assay (AID 1671197). Also: nearly all actives have a fitted effect of over 65% in size. Also: potency is read from the fitted curve at half-maximal effect. The gist of the method:
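First, compounds are pinned into enzyme-substrate mix and held 10 min at room temperature. Second, NADPH regeneration solution is added and plates incubate 1 h at 37C. Third, detection reagent is added and luminescence read after 20 min.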

For assay [13], the target named is Cytochrome P450 2C9 (Homo sapiens) (UniProt P11712). In words: Cytochrome P450 Family 2 Subfamily C Member 9 (CYP2C9) small molecule antagonists: luciferase reporter qHTS assay (AID 1671198). Also: nearly all actives have a fitted effect of over 50% in size. Also: potency is read from the fitted curve at half-maximal effect. Summed up: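 P450-Glo proluciferin substrate with CYP2C9 enzyme; 10 min RT preincubation, then NADPH regeneration 1 h at 37C; luciferin detection reagent 20 min RT, luminescence in relative luminescence units.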
Chain of Cytochrome P450 2C9 (Homo sapiens) (P11712 whole entry, looked up): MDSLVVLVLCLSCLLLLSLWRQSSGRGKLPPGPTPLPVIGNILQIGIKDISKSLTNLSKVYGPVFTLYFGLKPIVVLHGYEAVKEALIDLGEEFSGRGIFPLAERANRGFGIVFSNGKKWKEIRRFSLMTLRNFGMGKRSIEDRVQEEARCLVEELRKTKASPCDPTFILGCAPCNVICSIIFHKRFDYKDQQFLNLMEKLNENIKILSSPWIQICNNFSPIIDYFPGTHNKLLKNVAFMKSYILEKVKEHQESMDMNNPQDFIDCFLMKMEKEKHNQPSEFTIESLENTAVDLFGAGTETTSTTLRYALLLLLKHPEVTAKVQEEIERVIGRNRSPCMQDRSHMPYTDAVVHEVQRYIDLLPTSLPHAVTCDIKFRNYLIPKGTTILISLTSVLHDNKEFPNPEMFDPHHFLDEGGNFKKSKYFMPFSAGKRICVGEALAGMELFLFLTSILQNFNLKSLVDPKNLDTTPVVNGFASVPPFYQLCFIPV

Assay [14] has as its target Cytochrome P450 3A4 (Homo sapiens) (UniProt P08684). Briefly: Cytochrome P450 Family 3 Subfamily A Member 4 (CYP3A4) small molecule antagonists: luciferase reporter qHTS assay (AID 1671201). Also: nearly all actives have a fitted effect of over 50% in size. Also: potency is read from the fitted curve at half-maximal effect. Summed up:
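Room-temperature assay throughout: 10 min compound–enzyme/substrate preincubation, 1 h reaction after NADPH regeneration solution, 20 min detection. Luciferin formed from proluciferin substrate is quantified by luminescence.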

Assay [15] deals with Acetylcholinesterase (Homo sapiens) (UniProt P22303). In words: Acetylcholinesterase (AChE) small molecule antagonists: enzyme-based qHTS assay with human liver microsomes (AID 1347399; calls by dose curve; also: nearly all actives have a fitted effect of over 60% in size). To be noted: Potency: qHTS inhibition. Summed up:
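Recombinant human AChE (50 mU/mL in the enzyme mix) and human liver microsomes (0.25 mg/mL final) were preincubated with compound and NADPH (0.25 mg/mL final) for 30 min at 37 C. Acetylthiocholine/DTNB was then added; thiocholine was read colorimetrically after 10 min at room temperature.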

Assay [16] addresses Cytochrome P450 1A2 (Homo sapiens) (UniProt P05177). Briefly: Cytochrome P450 Family 1 Subfamily A Member 2 (CYP1A2) small molecule antagonists: luciferase reporter qHTS assay (AID 1671199). Also: nearly all actives have a fitted effect of over 50% in size. Also: potency is read from the fitted curve at half-maximal effect. The gist of the method:
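Read-out is luminescence from luciferin detection reagent (20 min) proportional to CYP1A2 activity; compounds in DMSO preincubated 10 min with enzyme and proluciferin substrate, then NADPH regeneration solution, 1 h, room temperature.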

Assay [17] addresses Voltage-gated inwardly rectifying potassium channel KCNH2 (Homo sapiens) (UniProt Q12809). In words: Human Ether-a-go-go-Related Gene (hERG) channel small molecule antagonists: fluorescence cell-based qHTS assay (AID 1671200). Also: nearly all actives have a fitted effect of over 50% in size. Also: potency is read from the fitted curve at half-maximal effect. The gist of the method:
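Cell line hERG-U2OS; dye FluxOR II, 1 h RT dark; Tl+ stimulus; ex 480/em 540 nm, read each second for 2 min.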

Chain of Thyrotropin-releasing hormone receptor (Homo sapiens) (P34981 whole entry, looked up): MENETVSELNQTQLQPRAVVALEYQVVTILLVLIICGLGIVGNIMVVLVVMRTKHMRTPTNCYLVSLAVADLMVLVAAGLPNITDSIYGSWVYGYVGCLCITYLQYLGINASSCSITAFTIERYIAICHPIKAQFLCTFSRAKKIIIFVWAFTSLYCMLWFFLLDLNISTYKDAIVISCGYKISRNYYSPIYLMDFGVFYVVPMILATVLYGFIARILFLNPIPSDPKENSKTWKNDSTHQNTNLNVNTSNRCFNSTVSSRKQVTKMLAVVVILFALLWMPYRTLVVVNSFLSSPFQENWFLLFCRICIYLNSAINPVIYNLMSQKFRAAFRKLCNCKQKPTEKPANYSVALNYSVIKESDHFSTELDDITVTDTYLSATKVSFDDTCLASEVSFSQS
Chain of Cytochrome P450 2C19 (Homo sapiens) (P33261 whole entry, looked up): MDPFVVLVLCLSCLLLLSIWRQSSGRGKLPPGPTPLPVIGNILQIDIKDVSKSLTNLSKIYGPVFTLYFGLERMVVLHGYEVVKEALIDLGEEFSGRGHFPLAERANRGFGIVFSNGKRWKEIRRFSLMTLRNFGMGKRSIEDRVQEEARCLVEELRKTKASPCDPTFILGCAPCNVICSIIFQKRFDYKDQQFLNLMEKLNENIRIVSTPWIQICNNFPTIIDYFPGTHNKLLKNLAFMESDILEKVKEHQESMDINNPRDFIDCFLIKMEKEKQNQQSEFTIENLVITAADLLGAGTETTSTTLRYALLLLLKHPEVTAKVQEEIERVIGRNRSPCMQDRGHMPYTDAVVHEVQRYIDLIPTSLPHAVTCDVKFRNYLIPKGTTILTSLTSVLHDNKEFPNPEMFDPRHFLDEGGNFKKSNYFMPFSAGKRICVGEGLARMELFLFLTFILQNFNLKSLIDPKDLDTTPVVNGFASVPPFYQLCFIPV
Chain of Voltage-gated inwardly rectifying potassium channel KCNH2 (Homo sapiens) (Q12809 whole entry, looked up): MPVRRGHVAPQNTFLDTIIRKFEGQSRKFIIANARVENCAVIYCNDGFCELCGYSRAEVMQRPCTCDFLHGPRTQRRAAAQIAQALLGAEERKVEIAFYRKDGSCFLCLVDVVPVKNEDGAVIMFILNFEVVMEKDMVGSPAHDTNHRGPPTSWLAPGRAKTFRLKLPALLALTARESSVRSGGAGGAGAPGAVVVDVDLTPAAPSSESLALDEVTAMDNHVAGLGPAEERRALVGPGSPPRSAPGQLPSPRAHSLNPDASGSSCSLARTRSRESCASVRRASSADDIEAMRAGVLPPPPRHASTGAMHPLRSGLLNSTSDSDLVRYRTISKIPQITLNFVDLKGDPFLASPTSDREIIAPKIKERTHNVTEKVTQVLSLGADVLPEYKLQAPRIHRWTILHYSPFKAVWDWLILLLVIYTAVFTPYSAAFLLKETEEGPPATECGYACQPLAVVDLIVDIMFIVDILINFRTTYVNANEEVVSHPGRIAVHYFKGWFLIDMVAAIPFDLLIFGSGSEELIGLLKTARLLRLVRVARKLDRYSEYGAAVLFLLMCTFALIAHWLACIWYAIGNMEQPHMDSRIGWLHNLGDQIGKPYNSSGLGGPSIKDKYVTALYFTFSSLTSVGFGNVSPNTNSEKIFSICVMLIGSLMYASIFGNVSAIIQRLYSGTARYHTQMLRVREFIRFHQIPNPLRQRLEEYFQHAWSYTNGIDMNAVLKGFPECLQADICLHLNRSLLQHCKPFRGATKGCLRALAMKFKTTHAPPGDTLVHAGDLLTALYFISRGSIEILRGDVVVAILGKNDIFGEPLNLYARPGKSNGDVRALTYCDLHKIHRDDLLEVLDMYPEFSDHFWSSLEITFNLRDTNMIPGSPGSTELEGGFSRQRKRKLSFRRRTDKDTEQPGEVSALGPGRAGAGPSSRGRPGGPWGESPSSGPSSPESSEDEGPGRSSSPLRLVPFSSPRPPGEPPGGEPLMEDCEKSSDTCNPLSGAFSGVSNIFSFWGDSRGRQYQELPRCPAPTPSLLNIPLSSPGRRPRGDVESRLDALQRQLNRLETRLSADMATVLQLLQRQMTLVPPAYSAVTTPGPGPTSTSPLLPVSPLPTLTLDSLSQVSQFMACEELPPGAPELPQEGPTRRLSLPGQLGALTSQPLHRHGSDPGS
Chain of Nuclear receptor subfamily 1 group I member 2 (Homo sapiens) (O75469 whole entry, looked up): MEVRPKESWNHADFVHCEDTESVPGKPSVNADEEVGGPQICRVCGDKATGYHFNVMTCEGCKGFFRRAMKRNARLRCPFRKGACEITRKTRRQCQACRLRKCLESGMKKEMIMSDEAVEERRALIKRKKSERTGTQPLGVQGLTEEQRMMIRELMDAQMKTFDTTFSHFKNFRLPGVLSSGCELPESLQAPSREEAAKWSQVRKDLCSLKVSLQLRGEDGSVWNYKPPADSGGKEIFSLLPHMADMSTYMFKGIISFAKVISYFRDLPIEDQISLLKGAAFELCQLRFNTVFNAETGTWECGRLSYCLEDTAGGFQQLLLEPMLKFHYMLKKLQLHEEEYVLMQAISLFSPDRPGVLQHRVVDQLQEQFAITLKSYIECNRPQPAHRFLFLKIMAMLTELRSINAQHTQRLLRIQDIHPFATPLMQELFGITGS
Chain of Cytochrome P450 2D6 (Homo sapiens) (P10635 whole entry, looked up): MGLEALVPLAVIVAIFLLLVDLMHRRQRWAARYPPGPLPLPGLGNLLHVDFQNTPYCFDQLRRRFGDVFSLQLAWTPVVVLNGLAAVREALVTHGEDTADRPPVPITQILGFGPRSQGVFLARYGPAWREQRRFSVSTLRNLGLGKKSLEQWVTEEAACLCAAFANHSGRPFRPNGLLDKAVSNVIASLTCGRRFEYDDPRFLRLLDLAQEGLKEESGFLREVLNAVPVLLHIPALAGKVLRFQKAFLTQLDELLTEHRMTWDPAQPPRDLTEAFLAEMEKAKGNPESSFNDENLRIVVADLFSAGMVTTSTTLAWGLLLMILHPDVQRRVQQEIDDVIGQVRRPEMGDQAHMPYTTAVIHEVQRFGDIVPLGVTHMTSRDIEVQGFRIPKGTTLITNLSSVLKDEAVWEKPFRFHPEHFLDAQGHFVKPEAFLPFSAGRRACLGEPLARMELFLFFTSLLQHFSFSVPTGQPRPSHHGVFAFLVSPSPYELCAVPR
Chain of Cytochrome P450 1A2 (Homo sapiens) (P05177 whole entry, looked up): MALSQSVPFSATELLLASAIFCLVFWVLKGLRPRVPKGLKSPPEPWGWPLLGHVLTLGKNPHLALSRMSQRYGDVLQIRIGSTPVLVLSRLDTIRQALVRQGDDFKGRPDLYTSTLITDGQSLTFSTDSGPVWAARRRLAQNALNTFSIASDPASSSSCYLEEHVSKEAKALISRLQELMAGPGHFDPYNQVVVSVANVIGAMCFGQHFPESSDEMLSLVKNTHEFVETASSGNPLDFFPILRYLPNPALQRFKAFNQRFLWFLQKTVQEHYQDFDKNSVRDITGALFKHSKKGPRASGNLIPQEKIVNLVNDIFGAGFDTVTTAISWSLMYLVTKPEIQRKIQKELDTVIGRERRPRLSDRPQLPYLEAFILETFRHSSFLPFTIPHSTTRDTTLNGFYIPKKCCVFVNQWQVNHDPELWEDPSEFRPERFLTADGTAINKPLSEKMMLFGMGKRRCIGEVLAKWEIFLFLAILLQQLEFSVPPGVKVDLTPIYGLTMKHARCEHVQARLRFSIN

Regarding `Cc1c(F)c(F)c(COC(=O)C2C(/C=C(\Cl)C(F)(F)F)C2(C)C)c(F)c1F` (centres undefined), the Potency entry in assay [1], in [2], in [3], in assay [4], in [5] and in assay [6] was “inactive” each time. For the same compound, the Potency result in [8], in assay [9], in assay [10], in assay [11] and in [14] was “inactive” in each case. The Potency in [7] was 13.7 µM (active); in assay [12], 35.6 µM (active); in [13] it was 22.4 µM (active).
As to `CC(C)(CCl)C(=O)Cl`, the Potency entry in assay [1], in assay [2], in [3], in [4], in assay [5] and in assay [6] was “inactive” each time. Besides, the Potency entry in assay [8], in [9], in [10], in [15], in [12] and in assay [13] was “inactive” throughout. Besides, the Potency result in assay [16] and in assay [14] was “inactive” each time.
In the case of `CCOP(=S)(Oc1ccc([N+](=O)[O-])cc1)c1ccccc1` (centres undefined), the Potency result in assay [1], in assay [2], in [3], in assay [4], in assay [5] and in assay [6] was “inactive” in each case. The Potency result in assay [7], in [8], in assay [9] and in [10] was “inactive” throughout. Further, the Potency is 0.159 µM (active) in assay [12]; 0.564 µM (active) in assay [13]; 5.64 µM (active) in assay [16]; 616 nM (active) in assay [17]; 1.59 µM (active) in [14].
For the compound `CCOP(=S)(OCC)SCSCC`, the Potency entry in assay [1], in assay [2], in [3], in assay [4], in assay [5] and in assay [6] was “inactive” each time. Further, the Potency entry in assay [7], in assay [9], in [15] and in assay [17] was “inactive” throughout. Moreover, the Potency is 63.3 µM (active) in assay [8]; 20 µM (active) in assay [12]; 35.6 µM (active) in assay [13]; 22.4 µM (active) in assay [16]; 6.33 µM (active) in [14].
As to `CCCN(CCCl)c1c([N+](=O)[O-])cc(C(F)(F)F)cc1[N+](=O)[O-]`, the Potency entry in [1], in [2], in [3], in [4], in assay [5] and in assay [6] was “inactive” in each case. The Potency entry in assay [8], in [9], in assay [10] and in assay [15] was “inactive” each time. In addition, the Potency in assay [7] was 21.7 µM (active); in assay [12], 17.8 µM (active); in [13] it was 20 µM (active); in assay [16], 12.6 µM (active); in assay [14] it was 22.4 µM (active).
In the case of `ClCc1cccc(Cl)c1`, the Potency entry in [1], in assay [2], in assay [3], in [4], in assay [5] and in assay [6] was “inactive” each time. For the same compound, the Potency entry in assay [7], in assay [8], in assay [9], in [10], in assay [12] and in assay [13] was “inactive” each time. The Potency result in assay [16], in assay [17] and in assay [14] was “inactive” each time. In [11], the Potency is 27.5 µM (active).
Regarding `C[C@H]1CNCCc2ccc(Cl)cc21`, the Potency result in assay [1], in assay [2], in [3], in assay [4], in assay [5] and in assay [6] was “inactive” each time. Further, the Potency result in assay [7], in [8], in assay [9], in assay [10], in assay [12] and in [13] was “inactive” throughout. Besides, the Potency entry in assay [16], in assay [17] and in [14] was “inactive” in each case. Moreover, the Potency in assay [11] was 1.38 µM (active).
As for `CCBr`, the Potency result in [1], in assay [2], in assay [3], in [4], in assay [5] and in assay [6] was “inactive” throughout. For the same compound, the Potency entry in assay [7], in assay [8], in [9], in [10], in assay [15] and in [12] was “inactive” each time. The Potency entry in assay [17] and in assay [14] was “inactive” throughout.
